From PubChem BioAssay (NCATS)
Inconclusive results are not listed. Activity calls are given as the source filed them. Unless noted, the call rests on the fitted dose curve; in most records, active means well fitted curve in either direction with a large enough effect (not every such curve was filed as active); inconclusive means small, poorly fitted or top-dose-only effect, or another doubt; inactive means flat fitted curve, though single readings scatter.

Columns and labels:
[1] = AP1 Signaling Pathway (AID 357); conditions: ME-180 AP-1-bla reporter, EGF-induced, beta-lactamase ratio, 5 h; at 17.2 µM (top of the series) unless noted;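 further: ME-180 reporter cells stimulated with EGF at its EC50 level; on the % scale 0 is the no-effect control and ±100 the full control effect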
Summary of the method: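 A ratiometric CCF4 readout (405 nm excitation; 460 and 530 nm emission) quantified AP-1-driven beta-lactamase in ME-180 cells after 5 h with compound and EC50 EGF; AC50 values were derived for activators and inhibitors.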

[2] = NFAT Signaling Pathway (AID 444); conditions: Jurkat NFAT-bla M1, carbachol, beta-lactamase ratio, 5 h; at 17.2 µM (top of the series) unless noted;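 further: carbachol stimulus at about its EC50 of 1 µM final; on the % scale 0 is the no-effect control and ±100 the full control effect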
Summary of the method: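 Jurkat cells with NFAT-driven β-lactamase reporter and co-expressed M1 receptor, stimulated with carbachol (final 1 uM, ~EC50), compound titration, 5 h at 37 °C. CCF4 loaded 1 h at RT; 460/530 nm ratio gave %activity and AC50.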

[3] = Stat Signaling Pathway (AID 446); conditions: ME-180 SIE beta-lactamase reporter, IL-6 stimulated, 5 h; at 17.2 µM (top of the series) unless noted;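 further: ME-180 cervical cancer cells given 40 pM IL-6 alongside compound; SIE-controlled beta-lactamase reporter measured as 460/530 nm FRET emission ratio; on the % scale 0 is the no-effect control and ±100 the full control effect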
Summary of the method: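 Compound effects on IL-6-induced STAT reporter activity were measured in ME-180 cells. After overnight culture, cells were co-treated with 40 pM IL-6 for 5 hrs before beta-lactamase substrate loading at room temperature.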

[4] = biological target: Glucocorticoid receptor (Homo sapiens) (UniProt P04150); experiment: GR-GFP Redistribution (AID 450;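 active means compounds whose dose series gives a full or clear partial fitted curve of increased nuclear translocation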; further: potency means the concentration at half of the fitted maximal effect)
[5] = biological target: Glucocorticoid receptor (Homo sapiens) (UniProt P04150); experiment: GR-EFC Redistribution (AID 451; calls by dose curve; further: potency means the concentration at half of the fitted maximal effect); conditions: CHO-K1 GR-EFC translocation, beta-gal luminescence, 2 h
Summary of the method: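 CHO-K1 cells expressing nuclear EA and GR-ED fragments of b-gal; compounds titrated up to 46 uM final, 2 h at 37 C. GR nuclear translocation read as complemented b-gal luminescence after 1 h RT detection.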

[6] = biological target: Mitogen-activated protein kinase 10 (Mus musculus) (UniProt Q61831); experiment: JNK3 AlphaScreen Assay (AID 530);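 further: kinase came from lysate of stimulated human HepG2 cells; signal reports phosphorylation of biotinylated GST-cJun 1-79 at Ser73 with 10 µM ATP; on the % scale 0 is the no-effect control and ±100 the full control effect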
Summary of the method: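 HepG2 lysate (IL-1b/TNFa pre-activated) + biotin-GST-cJun 1-79 + anti-pSer73 cJun; cpd titration, 15 min RT; ATP 10 uM start; Tris pH 7.6, MgCl2, DTT, vanadate; beads in EDTA buffer; AlphaScreen.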

[7] = biological target: 3',5'-cyclic-AMP phosphodiesterase 4B (Homo sapiens) (UniProt Q07343); experiment: qHTS Assay for Inhibitors of PDE-IV (AID 607; active means well fitted activation curve with a large enough effect in the main read-out, with a control signal flat, not every such curve was filed as active; further: % of control where 0% means no effect)
Summary of the method: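 ACTOne HEK293 cells carry a modified cAMP-gated CNG channel and express endogenous PDE4; plated 1000 cells/well, compounds up to 22.9 uM final. Membrane-potential dye fluorescence (ex 535/em 590) was read; parental cells received 10 uM forskolin + 100 uM RO 20-1724.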

[8] = biological target: Guanine nucleotide-binding protein G(i) subunit alpha-1 (Homo sapiens) (UniProt P63096); experiment: qHTS Assay for Inhibitors of RGS12 GoLoco Motif Activity (Green Fluorophore) (AID 879; active means well fitted curve in the direction sought with a large enough effect; an effect the other way counts as inactive or inconclusive;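 further: 0% = labeled peptide with Gαi1 and full inhibition = labeled peptide alone without protein; negative values mean loss of peptide binding seen as reduced polarization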)
Summary of the method: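 A drop in FITC polarization marked displacement of the FITC-tagged RGS12 GoLoco peptide (10 nM) from Gαi1 (50 nM). Compounds were incubated 10 min at room temperature in Tris pH 7.5 buffer containing 150 mM NaCl, 0.1 mM GDP and 0.05% NP40; unlabeled peptide titration served as control.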

[9] = qHTS Assay for Identification of Small Molecule Antagonists for NFkB Signaling Pathway (AID 895; active means well fitted inhibition curve with a large enough effect in the signal ratio, with a control signal flat, not every such curve was filed as active; the % refers to the signal ratio; further: on the % scale 0 is the no-effect control and ±100 the full control effect)
Summary of the method: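 ME-180 NFkB-bla cells (beta-lactamase under NFkB response element), plated overnight, treated with compound then 10 pM TNF alpha (about EC50) for 5 hrs at 37 C. LiveBLAzer FRET read at 460/530 nm emission, 405 nm excitation.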

[10] = qHTS Assay for Identification of Small Molecule Agonists for Thrombopoietin (TPO) Signaling Pathway (AID 917; active means well fitted curve in the direction sought with a large enough effect; an effect the other way counts as inactive or inconclusive; further: on the % scale 0 is the no-effect control and ±100 the full control effect)
Summary of the method: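 Luciferase reporter (Glycoprotein IIb promoter) in IL-3-deprived Ba/F3 cells carrying human TPO receptor; compounds co-added with 26 pM TPO, incubated 24 h, 37 C. Steadylite luminescence measured after 10 min.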

[11] = biological target: Muscarinic acetylcholine receptor M1 (Rattus norvegicus) (UniProt P08482); experiment: qHTS Assay for Antagonists of Acetylcholine Muscarinic M1 Receptor: Kinetic Measurement of Intracellular Calcium Response (AID 943; active means well fitted curve in the direction sought with a large enough effect; an effect the other way counts as inactive or inconclusive;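 further: Fluo-4 calcium signal as peak divided by basal fluorescence over 4 min; nearly all actives have a fitted effect of over 75% in size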)
Summary of the method: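 Read-out: peak over basal Fluo-4 fluorescence, kinetic at 1 Hz for 4 min after EC80 carbachol (100 nM final). Rat M1-CHO cells, dye loaded 1 h at 37C, compound added 10 min before agonist.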

[12] = biological target: Pyruvate kinase (Leishmania mexicana) (UniProt Q27686); experiment: qHTS Validation Assay for Inhibitors of Leishmania Mexicana Pyruvate Kinase (AID 945; active means well fitted curve in the direction sought with a large enough effect; an effect the other way counts as inactive or inconclusive;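 further: 0% = DMSO only neutral control wells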)
Summary of the method: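 Purified LmPYK (E451W mutant, 0.2 nM) was incubated 1 h at room temperature with 0.5 mM PEP and 0.1 mM ADP in 50 mM imidazole pH 7.2, 50 mM KCl, 7 mM MgCl2; ATP formed was read by PKLight luminescence, normalized to DMSO wells.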

[13] = biological target: Pyruvate kinase PKM (Homo sapiens) (UniProt P14618); experiment: qHTS Assay for Activators of Human Muscle Pyruvate Kinase (AID 954; active means well fitted curve in the direction sought with a large enough effect, not every such curve was filed as active;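 further: 0% = uninhibited enzyme and -100% = no enzyme or full thiadiazolimine inhibition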)
Summary of the method: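 A coupled luminescent readout tracked ATP made from ADP by purified PKM2. Final conditions included 0.1 nM enzyme, PEP and ADP at 0.5 and 0.1 mM, pH 7.2 imidazole buffer with BSA, and a one-hour room-temperature reaction.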

[14] = biological target: Alpha-galactosidase A (Homo sapiens) (UniProt P06280); experiment: Counterscreen for Glucocerebrosidase Inhibitors: qHTS Assay for Human alpha-Galactosidase at pH 4.5 (AID 992; active means well fitted curve in the direction sought with a large enough effect; an effect the other way counts as inactive or inconclusive; further: 0% is about no effect)
Summary of the method: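 Citrate buffer pH 4.5, Tween-20 0.005%. Enzyme 2 nM, substrate 80 uM, 20 min RT. Stop pH 10. Fluorescence Ex 365/Em 440. AC50 by Hill fit.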

[15] = biological target: alpha-glucosidase (Oryza sativa, rice) (UniProt Q653V4); experiment: Counterscreen for Glucocerebrosidase Inhibitors: qHTS Assay for Rice alpha-Glucosidase at pH 5.0 (AID 997; active means well fitted curve in the direction sought with a large enough effect; an effect the other way counts as inactive or inconclusive;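 further: 0% = full activity with enzyme and -100% = basal without enzyme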)
Summary of the method: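 Endpoint fluorogenic assay at pH 5.0: compounds (0.7 nM to 77 uM) titrated against 4 nM rice enzyme and 400 uM 4-MU-alpha-glucoside for 20 min at room temperature; NaOH/glycine stop, read ex 365/em 440 nm, Hill-fitted AC50.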

[16] = biological target: Cytochrome P450 3A4 (Homo sapiens) (UniProt P08684); experiment: qHTS Assay for Activators of Cytochrome P450 3A4 (AID 885; active means well fitted curve in the direction sought with a large enough effect; an effect the other way counts as inactive or inconclusive; further: nearly all actives have a fitted effect of over 65% in size)
Summary of the method: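 CYP3A4 activity: Luciferin-PPXE O-dealkylation, 25uM substrate, 200mM KPO4, RT throughout. Read-out is luciferase luminescence; higher values reflect activation.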

Sequence of Pyruvate kinase (Leishmania mexicana) (Q27686 2-499 E452W): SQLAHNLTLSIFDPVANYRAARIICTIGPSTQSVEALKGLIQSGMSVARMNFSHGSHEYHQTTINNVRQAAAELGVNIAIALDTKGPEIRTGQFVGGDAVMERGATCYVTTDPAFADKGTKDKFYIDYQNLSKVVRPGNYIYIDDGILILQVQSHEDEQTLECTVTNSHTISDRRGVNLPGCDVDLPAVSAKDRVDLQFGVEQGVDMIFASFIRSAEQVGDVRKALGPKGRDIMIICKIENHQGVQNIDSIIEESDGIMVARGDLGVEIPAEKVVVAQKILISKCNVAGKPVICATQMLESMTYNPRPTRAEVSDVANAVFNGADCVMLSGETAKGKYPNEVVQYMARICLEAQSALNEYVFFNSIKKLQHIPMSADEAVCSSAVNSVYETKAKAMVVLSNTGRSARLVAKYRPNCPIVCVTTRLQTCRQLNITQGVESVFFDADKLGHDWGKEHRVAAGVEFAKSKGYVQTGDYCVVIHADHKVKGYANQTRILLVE
Sequence of Alpha-galactosidase A (Homo sapiens) (P06280 whole entry, looked up): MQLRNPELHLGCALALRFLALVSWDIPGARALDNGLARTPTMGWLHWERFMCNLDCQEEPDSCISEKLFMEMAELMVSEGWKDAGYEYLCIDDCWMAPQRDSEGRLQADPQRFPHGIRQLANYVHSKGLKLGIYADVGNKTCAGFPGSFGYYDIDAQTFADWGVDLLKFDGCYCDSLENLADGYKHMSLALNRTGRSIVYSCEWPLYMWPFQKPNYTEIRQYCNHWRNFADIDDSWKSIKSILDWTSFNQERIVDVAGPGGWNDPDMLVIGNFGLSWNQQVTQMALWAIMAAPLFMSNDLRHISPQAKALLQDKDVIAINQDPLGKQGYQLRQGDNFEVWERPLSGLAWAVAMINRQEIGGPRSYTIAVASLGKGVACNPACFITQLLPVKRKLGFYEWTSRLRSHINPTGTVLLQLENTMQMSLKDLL
Sequence of Pyruvate kinase PKM (Homo sapiens) (P14618 whole entry, looked up): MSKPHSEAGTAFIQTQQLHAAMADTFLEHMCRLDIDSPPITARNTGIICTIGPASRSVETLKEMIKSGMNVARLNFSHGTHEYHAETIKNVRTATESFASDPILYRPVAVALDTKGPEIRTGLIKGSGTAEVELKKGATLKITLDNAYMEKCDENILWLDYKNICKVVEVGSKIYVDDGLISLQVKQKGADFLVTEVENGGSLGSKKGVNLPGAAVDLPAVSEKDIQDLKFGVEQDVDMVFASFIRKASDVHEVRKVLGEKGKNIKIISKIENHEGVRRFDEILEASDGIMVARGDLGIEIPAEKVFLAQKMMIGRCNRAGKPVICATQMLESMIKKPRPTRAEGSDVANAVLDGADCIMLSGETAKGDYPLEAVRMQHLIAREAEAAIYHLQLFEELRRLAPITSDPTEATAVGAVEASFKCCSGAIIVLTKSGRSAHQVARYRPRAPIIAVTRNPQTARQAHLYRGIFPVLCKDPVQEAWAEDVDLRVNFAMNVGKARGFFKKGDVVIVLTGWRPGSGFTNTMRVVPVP
Sequence of 3',5'-cyclic-AMP phosphodiesterase 4B (Homo sapiens) (Q07343 whole entry, looked up): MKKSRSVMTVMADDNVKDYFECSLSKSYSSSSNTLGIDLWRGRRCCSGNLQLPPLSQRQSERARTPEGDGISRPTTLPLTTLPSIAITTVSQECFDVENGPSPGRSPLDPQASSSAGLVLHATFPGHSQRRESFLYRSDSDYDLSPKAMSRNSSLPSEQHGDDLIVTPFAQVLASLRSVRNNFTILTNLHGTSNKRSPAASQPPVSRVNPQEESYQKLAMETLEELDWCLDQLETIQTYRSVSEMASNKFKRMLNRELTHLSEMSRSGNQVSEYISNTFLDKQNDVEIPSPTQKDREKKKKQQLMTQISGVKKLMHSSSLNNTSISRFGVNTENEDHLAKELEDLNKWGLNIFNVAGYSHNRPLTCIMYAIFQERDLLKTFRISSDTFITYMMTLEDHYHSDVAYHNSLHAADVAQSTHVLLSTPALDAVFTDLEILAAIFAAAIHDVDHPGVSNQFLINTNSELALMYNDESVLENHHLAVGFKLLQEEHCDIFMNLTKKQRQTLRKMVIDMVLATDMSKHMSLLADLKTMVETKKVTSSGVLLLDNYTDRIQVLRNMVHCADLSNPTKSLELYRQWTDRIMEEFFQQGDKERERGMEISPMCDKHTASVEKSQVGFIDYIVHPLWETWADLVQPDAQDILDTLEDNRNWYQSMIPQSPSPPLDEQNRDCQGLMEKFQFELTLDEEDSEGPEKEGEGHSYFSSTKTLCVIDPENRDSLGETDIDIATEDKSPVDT
Sequence of Glucocorticoid receptor (Homo sapiens) (P04150 whole entry, looked up, the tested form may be a part): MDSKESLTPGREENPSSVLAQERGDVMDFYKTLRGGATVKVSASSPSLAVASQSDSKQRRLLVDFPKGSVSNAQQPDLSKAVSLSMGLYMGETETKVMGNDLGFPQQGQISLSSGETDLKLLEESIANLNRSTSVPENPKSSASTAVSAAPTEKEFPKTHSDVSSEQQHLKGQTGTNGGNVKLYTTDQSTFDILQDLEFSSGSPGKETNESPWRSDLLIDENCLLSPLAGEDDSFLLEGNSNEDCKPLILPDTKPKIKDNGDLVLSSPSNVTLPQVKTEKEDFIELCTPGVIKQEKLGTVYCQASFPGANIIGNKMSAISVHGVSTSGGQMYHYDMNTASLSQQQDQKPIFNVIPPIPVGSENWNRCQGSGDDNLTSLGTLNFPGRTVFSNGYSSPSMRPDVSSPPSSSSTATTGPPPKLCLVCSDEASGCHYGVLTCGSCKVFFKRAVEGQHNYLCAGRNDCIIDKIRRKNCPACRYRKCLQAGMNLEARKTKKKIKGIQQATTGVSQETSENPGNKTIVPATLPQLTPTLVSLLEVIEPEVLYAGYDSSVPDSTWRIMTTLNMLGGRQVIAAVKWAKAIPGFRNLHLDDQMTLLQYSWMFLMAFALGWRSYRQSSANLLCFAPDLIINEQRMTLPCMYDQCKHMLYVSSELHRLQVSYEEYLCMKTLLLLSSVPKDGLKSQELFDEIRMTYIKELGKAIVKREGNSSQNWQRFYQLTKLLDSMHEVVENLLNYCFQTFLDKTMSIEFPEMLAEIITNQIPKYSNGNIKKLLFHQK
Sequence of Muscarinic acetylcholine receptor M1 (Rattus norvegicus) (P08482 whole entry, looked up): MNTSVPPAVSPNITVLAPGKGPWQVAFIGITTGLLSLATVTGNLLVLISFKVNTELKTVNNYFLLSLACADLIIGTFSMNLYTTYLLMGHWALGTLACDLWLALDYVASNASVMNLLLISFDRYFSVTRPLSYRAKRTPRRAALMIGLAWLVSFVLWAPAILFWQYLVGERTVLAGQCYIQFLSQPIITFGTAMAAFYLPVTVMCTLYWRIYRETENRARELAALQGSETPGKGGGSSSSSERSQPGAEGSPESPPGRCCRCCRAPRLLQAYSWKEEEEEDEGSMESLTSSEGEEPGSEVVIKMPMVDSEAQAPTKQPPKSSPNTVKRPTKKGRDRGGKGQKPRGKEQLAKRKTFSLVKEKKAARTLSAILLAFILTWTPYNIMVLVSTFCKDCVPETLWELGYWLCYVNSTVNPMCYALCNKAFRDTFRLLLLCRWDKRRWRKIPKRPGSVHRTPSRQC
Sequence of Guanine nucleotide-binding protein G(i) subunit alpha-1 (Homo sapiens) (P63096 whole entry, looked up): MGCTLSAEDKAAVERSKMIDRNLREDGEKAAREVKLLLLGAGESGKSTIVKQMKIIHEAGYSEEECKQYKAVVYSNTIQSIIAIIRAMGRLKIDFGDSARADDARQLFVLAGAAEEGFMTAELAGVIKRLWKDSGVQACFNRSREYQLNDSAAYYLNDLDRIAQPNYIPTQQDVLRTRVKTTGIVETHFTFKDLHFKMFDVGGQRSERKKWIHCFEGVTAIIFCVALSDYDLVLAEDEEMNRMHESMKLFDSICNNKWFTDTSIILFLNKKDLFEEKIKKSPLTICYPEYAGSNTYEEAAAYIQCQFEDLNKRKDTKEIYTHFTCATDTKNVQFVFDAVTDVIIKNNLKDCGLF
Sequence of Cytochrome P450 3A4 (Homo sapiens) (P08684 whole entry, looked up): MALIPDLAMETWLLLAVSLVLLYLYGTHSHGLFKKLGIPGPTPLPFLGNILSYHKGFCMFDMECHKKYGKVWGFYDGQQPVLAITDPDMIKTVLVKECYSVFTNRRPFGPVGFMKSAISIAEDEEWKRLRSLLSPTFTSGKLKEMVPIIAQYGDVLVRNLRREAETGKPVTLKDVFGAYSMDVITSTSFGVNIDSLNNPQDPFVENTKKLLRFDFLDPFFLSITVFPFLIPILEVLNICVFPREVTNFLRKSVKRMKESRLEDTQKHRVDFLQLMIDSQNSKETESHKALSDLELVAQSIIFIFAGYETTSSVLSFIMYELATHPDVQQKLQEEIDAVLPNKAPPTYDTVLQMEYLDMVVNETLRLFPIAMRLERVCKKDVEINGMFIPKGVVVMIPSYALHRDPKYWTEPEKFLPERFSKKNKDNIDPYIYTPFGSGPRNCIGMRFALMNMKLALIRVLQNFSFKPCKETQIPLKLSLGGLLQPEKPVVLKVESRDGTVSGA

O=c1[nH]c(=O)n([C@H]2C[C@H](O)[C@H](CO)O2)cc1/C=C\Br
inactive: activity change, negative = inhibition [1] -6.02% [at 38 µM] | activity change, negative = inhibition [2] 3.97% [at 38 µM] | activity, negative = inhibition [3] 6.62% [at 38 µM] | Potency [4] > 46 µM | Potency [5] > 46 µM | Potency [6] | Potency [7] | outcome [8] | Potency [9] | Potency [10] | Potency [11] | Potency [12] | outcome [13] | outcome [14] | outcome [15]

COc1ccc(C2CC(C(F)(F)F)n3ncc(C(=O)NCC4CCCO4)c3N2)cc1OC (centres undefined)
inactive: activity change, negative = inhibition [1] -0.991% | activity change, negative = inhibition [2] 3.91% | activity, negative = inhibition [3] -0.435% | Potency [4] > 20.6 µM

NC(=S)c1ccc[n+]([C@@H]2O[C@@H](COP(=O)([O-])OP(=O)(O)OC[C@@H]3O[C@@H](n4cnc5c(N)ncnc54)[C@@H](OP(=O)(O)O)[C@H]3O)[C@@H](O)[C@H]2O)c1
inactive: activity change, negative = inhibition [1] 5.32% [at 38 µM] | activity change, negative = inhibition [2] -7.28% [at 38 µM] | activity, negative = inhibition [3] 1.28% [at 38 µM] | Potency [4] > 46 µM | Potency [5] > 46 µM | Potency [7] | Potency [16] | Potency [10] | Potency [12] | outcome [13] | outcome [14] | outcome [15]

N[C@H](Cc1cccc(-c2ccccc2CP(=O)(O)O)c1)C(=O)O
inactive: activity change, negative = inhibition [1] 8.92% [at 38 µM] | activity change, negative = inhibition [2] 12.7% [at 38 µM] | activity, negative = inhibition [3] 1.71% [at 38 µM] | Potency [4] > 46 µM | Potency [5] > 46 µM | Potency [6] | Potency [7] | Potency [9] | Potency [10] | Potency [12] | outcome [13] | outcome [14] | outcome [15]

C[N+](C)(C)CCN[N@@+]1(C)CCCc2ccccc21
inactive: activity change, negative = inhibition [1] -2.74% [at 7.69 µM] | activity change, negative = inhibition [2] -8.45% [at 7.69 µM] | activity, negative = inhibition [3] 7.61% [at 7.69 µM] | Potency [4] > 46 µM | Potency [5] > 9.22 µM | activity change, negative = inhibition [6] 4.98% [at 11.4 µM] | Potency [7]

CC(C)Cc1[nH]c(=O)c(C#N)c2c1COC(C)(C)C2
inactive: activity change, negative = inhibition [1] 9.17% | activity change, negative = inhibition [2] 17.3% | activity, negative = inhibition [3] 2.18% | Potency [4] > 20.6 µM

O=C(O)[C@@H]1CCCN[C@H]1C(=O)O
inactive: activity change, negative = inhibition [1] 13% [at 38 µM] | activity change, negative = inhibition [2] -7.71% [at 38 µM] | activity, negative = inhibition [3] -12.9% [at 38 µM] | Potency [4] > 46 µM | Potency [5] > 46 µM | Potency [6] | Potency [7] | outcome [8] | Potency [9] | Potency [10] | Potency [11] | Potency [12] | outcome [13] | outcome [14] | outcome [15]

CCOC(=O)CC(C#N)c1cn(C)c2ccccc12 (centres undefined)
inactive: activity change, negative = inhibition [1] 8.21% | activity change, negative = inhibition [2] -8.09% | activity, negative = inhibition [3] 3.49% | Potency [4] > 20.6 µM
